# PubChem BioAssay (Tox21)
# Records with an inconclusive call do not appear. A number with no mark means an inactive call. The source made the active and inactive calls. Unless noted, calls come from the whole dose curve.
# Target: Vitamin D3 receptor (Homo sapiens) (UniProt P11473)
# Assay: qHTS assay to identify small molecule agonists of the vitamin D receptor (VDR) signaling pathway (AID 743222)
# Details: HEK293T VDR-UAS-bla, beta-lactamase FRET ratio, 16 h; series mostly up to 63.5 µM; activation: at the top concentration
# Outline: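 VDR-bla cells plated 4 h at 37 C, then exposed to compounds for 16 h at 37 C. Beta-lactamase reporter activity measured by fluorescence after 2 h room-temperature loading with LiveBLAzer B/G FRET substrate.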
# % is set by controls: 0 for no effect and ±100 for the full control effect.
# Vitamin D3 receptor (Homo sapiens), sequence (P11473 whole entry, looked up): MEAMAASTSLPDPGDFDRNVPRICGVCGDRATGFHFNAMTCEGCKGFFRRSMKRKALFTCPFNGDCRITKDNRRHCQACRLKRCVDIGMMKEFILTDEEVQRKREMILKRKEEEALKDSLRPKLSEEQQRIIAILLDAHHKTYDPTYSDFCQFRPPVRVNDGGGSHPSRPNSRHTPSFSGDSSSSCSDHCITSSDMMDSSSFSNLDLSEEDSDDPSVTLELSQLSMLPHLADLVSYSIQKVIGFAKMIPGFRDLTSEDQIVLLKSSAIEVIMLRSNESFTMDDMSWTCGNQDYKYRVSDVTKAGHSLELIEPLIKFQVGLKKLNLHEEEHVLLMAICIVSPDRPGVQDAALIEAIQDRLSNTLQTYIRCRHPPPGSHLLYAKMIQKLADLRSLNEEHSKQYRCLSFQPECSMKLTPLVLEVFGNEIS
row,Compound,activation
1,N=C(N)c1ccc(OCCCOc2ccc(C(=N)N)cc2)cc1,4.75%
2,CS(=O)(=O)O,-3.53% [at 81.1 µM]
3,Cc1ccc(Cl)cc1Cl,3.94%
4,CN1CCN(c2cc3c(cc2F)c(=O)c(C(=O)O)cn3-c2ccc(F)cc2)CC1,-1.12%
5,CC(=O)Nc1c(I)cc(I)c(C(=O)O)c1I,5.84%
6,O=C1CCCCCCCCCCCN1,1.53%
7,Cc1c(O)cccc1O,1.09% [at 81.1 µM]
8,CCOC(=O)c1c(C)n(C)c2ccc(O)cc12,0.288%
9,CO/N=C(/C(=O)N[C@@H]1C(=O)N2C(C(=O)OCOC(=O)C(C)(C)C)=C(C)CS[C@H]12)c1csc(N)n1,10.2%
10,COC(=O)C1=C(C)NC(C)=C(C(=O)OC)C1c1ccccc1[N+](=O)[O-],-3.74%
11,NC(=O)Nc1ccccc1,1.98%
12,CC(=O)OC/C=C(\C)CC/C=C(\C)CCC=C(C)C,-14.5%
13,CC(=O)CC(C)C,0.12%
14,c1cnc(N2CCN(Cc3ccc4c(c3)OCO4)CC2)nc1,4.09%
15,CCOC(=O)[C@H](CCc1ccccc1)N[C@@H](C)C(=O)N1[C@H](C(=O)O)C[C@@H]2CCC[C@@H]21,0.157%
16,CC(C)CNCC(C)C,-9%
17,O=C(CCCN1CCC(O)(c2cccc(C(F)(F)F)c2)CC1)c1ccc(F)cc1,-5.87%
18,NS(=O)(=O)c1cc(C(=O)O)cc(N2CCCC2)c1Oc1ccccc1,4.52%
19,CCOC(=O)Nc1ccc(NCc2ccc(F)cc2)nc1N,0.324%
20,CCN(Cc1ccncc1)C(=O)C(CO)c1ccccc1 (stereo unspecified),-0.728%
21,COC(=O)c1ccc(C)cc1C1=NC(C)(C(C)C)C(=O)N1 (stereo unspecified),8.53%
22,NC(=O)c1ccc(N)cc1,3.03%
23,CC(C)OC(=O)c1ccccc1,6.79% [at 81.1 µM]
24,CCO/C([O-])=N/c1c[n+](N2CCOCC2)no1,8.41%
25,CC1(C)CO[C@@H](CC(=O)O)CN1,6.67%
26,CN(C)CCCN1c2ccccc2CCc2ccc(Cl)cc21,-14.5%
27,CN1CC(=O)NC1=N,9.45%

# Target: Vitamin D3 receptor (Homo sapiens) (UniProt P11473)
# Assay: qHTS assay to identify small molecule antagonists of the vitamin D receptor (VDR) signaling pathway (AID 743223; active = well fitted inhibition curve with a large enough effect in the signal ratio in the repeat runs, not every such curve was filed as active; the % refers to the signal ratio)
# Details: VDR-UAS-bla HEK293T, beta-lactamase FRET ratio, 16 h; series mostly up to 61 µM; activity change, negative = inhibition: at the top concentration
# Outline: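 Cells carrying a VDR-driven beta-lactamase reporter (VDR-bla) were co-treated with compound and 3 nM final 1alpha,25-dihydroxyvitamin D3 for 16 h at 37C; reporter activity was measured as FRET substrate fluorescence after 2 h at room temperature.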
Compound,"activity change, negative = inhibition",outcome
N=C(N)c1ccc(OCCCOc2ccc(C(=N)N)cc2)cc1,-14.5%,–
CS(=O)(=O)O,1% [at 78.8 µM],–
Cc1ccc(Cl)cc1Cl,-7.61%,–
NC(=O)COCCN1CCN(C(c2ccccc2)c2ccc(Cl)cc2)CC1 (stereo unspecified),-6.6%,–
CC(=O)Nc1c(I)cc(I)c(C(=O)O)c1I,-2.49%,–
O=C1CCCCCCCCCCCN1,–,inactive
Cc1c(O)cccc1O,3.46% [at 78.8 µM],–
CCOC(=O)c1c(C)n(C)c2ccc(O)cc12,2.3%,–
COC(=O)C1=C(C)NC(C)=C(C(=O)OC)C1c1ccccc1[N+](=O)[O-],0.279%,–
CC(=O)CC(C)C,-3.31%,–
c1cnc(N2CCN(Cc3ccc4c(c3)OCO4)CC2)nc1,-3.29%,–
CCOC(=O)[C@H](CCc1ccccc1)N[C@@H](C)C(=O)N1[C@H](C(=O)O)C[C@@H]2CCC[C@@H]21,-0.389%,–
O=C(CCCN1CCC(O)(c2cccc(C(F)(F)F)c2)CC1)c1ccc(F)cc1,-1.06%,–
NS(=O)(=O)c1cc(C(=O)O)cc(N2CCCC2)c1Oc1ccccc1,5.78%,–
CCN(Cc1ccncc1)C(=O)C(CO)c1ccccc1 (stereo unspecified),-1%,–
NC(=O)c1ccc(N)cc1,-1.74%,–
CCO/C([O-])=N/c1c[n+](N2CCOCC2)no1,17.5%,–
CC1(C)CO[C@@H](CC(=O)O)CN1,19.8%,–
CN1CC(=O)NC1=N,-0.387%,–
